# From PubChem BioAssay AID1861 (The Scripps Research Institute Molecular Screening Center, 2009)
# The whole screen tested about 290,000 compounds, of which about 3,100 (1.1%) were called active. Cut-off read from the data, not from the text of the source: active = inhibition above about 16% (passing the limit was not always enough); inactive = the rest. What follows is part of a selection rich in actives, with near analogues and random picks from the rest.
# Molecular target: Neuropeptides B/W receptor type 1 (Homo sapiens) (UniProt P48145)
# Assay: blockers of human neuropeptide B/W receptor 1 – cell-based, fluorescence, single concentration, primary screen (AID 1861);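 note: cells stimulated with the agonist NPW; 0% = agonist with vehicle and 100% = vehicle without agonist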
# Conditions: GPR7-expressing cells, fluorescence antagonist assay; at 4.4 µM; stronger effect = higher value
# Sequence of Neuropeptides B/W receptor type 1 (Homo sapiens) (P48145 whole entry, looked up): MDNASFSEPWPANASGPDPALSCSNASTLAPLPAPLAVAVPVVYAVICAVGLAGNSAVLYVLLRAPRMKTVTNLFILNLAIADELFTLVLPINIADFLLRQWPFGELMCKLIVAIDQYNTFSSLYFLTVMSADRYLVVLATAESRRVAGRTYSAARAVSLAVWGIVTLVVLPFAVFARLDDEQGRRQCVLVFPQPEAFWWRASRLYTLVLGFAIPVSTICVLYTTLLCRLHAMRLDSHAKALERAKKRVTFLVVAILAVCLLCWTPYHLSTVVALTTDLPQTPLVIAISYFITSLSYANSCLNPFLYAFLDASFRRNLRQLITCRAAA
row,SMILES,inhibition
1,COc1ccc(CCNC(=O)c2ccccc2OCc2ccccc2)cc1,1.73% (inactive)
2,Nc1ccn(C2CC(O)C(CO)O2)c(=O)n1 (stereo not drawn),-7.05% (inactive)
3,COc1cc(OC)c(-n2cc(-c3ccc(Cl)cc3)[nH]c2=O)cc1Cl,64.5% (active)
4,O=C(CN1CCC(NC(=O)Nc2ccccc2)CC1)Nc1cccc([N+](=O)[O-])c1,-1.48% (inactive)
5,COc1ccc(OC)c(C(c2nnnn2C(C)(C)C)N2CCc3ccccc3C2)c1 (stereo not drawn),24% (active)
6,Cc1ccccc1CN1C[C@@H]2C[C@@H](c3cn(C)nc3-c3ccccc3)N3CCC[C@@]23C1=O,25.5% (active)
7,CCOC(=O)Cn1c(CN(Cc2ccccc2)Cc2ccccc2)nc2c1c(=O)[nH]c(=O)n2C,-9.45% (inactive)
8,O=C(Cc1nn[nH]n1)NCCC1=CCCCC1,-14.2% (inactive)
9,Nc1nc(NCc2ccccc2)n(-c2ccccc2)n1,-7.72% (inactive)
10,COc1ccc(N=C2SC(C(=O)Nc3ccc(F)cc3)CC(=O)N2C)cc1 (stereo not drawn),26.4% (active)
11,COc1cccc(N(CC(=O)Nc2cccc(N(C)S(C)(=O)=O)c2)S(C)(=O)=O)c1,-7.36% (inactive)
12,CCN(CC)CCN(C(=O)c1ccc(S(=O)(=O)N2CCOCC2)cc1)c1nc2cc3c(cc2s1)OCCO3,-11.1% (inactive)
13,CC(C)[C@H](NC(=O)N1CCn2c1nc1ccccc12)C(=O)NC1CC1,-2.43% (inactive)
14,Cc1ccccc1CSCCNC(=O)c1ccc(N(C)S(=O)(=O)c2ccccc2)cc1,1.47% (inactive)
15,Cc1cc(S(=O)(=O)c2cc3ccc(O)c(C)c3oc2=O)ccc1F,-15% (inactive)
16,Cc1ccccc1NC(=S)NC(=O)Cc1ccc(Cl)cc1,56.5% (active)
17,N#Cc1c(Cl)nc(-c2cccnc2)nc1-c1ccccc1,4.22% (inactive)
18,Cc1ccc(S(=O)(=O)N2CCC(C(=O)N[C@@H](C)C(=O)NCc3ccco3)CC2)cc1,2.63% (inactive)
19,NC(=O)C1CCN(C(=O)/C(=C/c2ccco2)NC(=O)c2ccccc2)CC1,-7.3% (inactive)
20,COc1cc(OC)cc(C(=O)Nc2ccc(S(=O)(=O)Nc3cc(C)on3)cc2)c1,-3.8% (inactive)
21,Cc1ccc(NC2=C(Cl)C(=O)OC2OC(=O)c2ccccc2C)cc1 (stereo not drawn),36.4% (active)
22,O=C(Nc1ccccc1Cl)Nn1cnnc1,-16.3% (inactive)
23,COc1ccc(C(C(O)C(=O)c2c[nH]c3ccccc23)N2CCN(c3ccccc3)CC2)cc1 (stereo not drawn),25.7% (active)
24,Cc1cccc(OCC(=O)NC(=S)Nc2ccccc2N2CCOCC2)c1,-14.9% (inactive)

row,SMILES,inhibition
1,N=c1c2c(-c3ccccc3)c(-c3ccccc3)oc2ncn1Cc1ccco1,-7.33% (inactive)
2,CC(=O)N1c2ccc(S(=O)(=O)N3CCCC(C(=O)Nc4cccc(Cl)c4)C3)cc2CC1C (stereo not drawn),2.68% (inactive)
3,Cc1ccc(C(=O)NCC(=O)OCC(=O)NC2CCCCCCC2)cc1,-6.33% (inactive)
4,COc1ccc(-n2nc(C(=O)NCC(=O)N3CCN(c4ccccc4OC)CC3)c3ccccc3c2=O)c(OC)c1,1.21% (inactive)
5,CCS(=O)(=O)Nc1ccc(C2=NN(S(=O)(=O)c3ccc(F)cc3)C(c3ccco3)C2)cc1 (stereo not drawn),1.02% (inactive)
6,CCOc1ccc(NC(=O)C2CCN(C(=O)N3CCOc4ccccc43)CC2)cc1,5.19% (inactive)
7,O=C(COc1ccccc1)NCc1ccc2c(c1)OCO2,26% (active)
8,CC1(C)CC(N(Cc2ccccc2)C(=O)Cc2ccccc2)CCO1 (stereo not drawn),-11.1% (inactive)
9,CCCCCCCCn1c2c(c(=N)c3c1CCC3)CCCC2,57.5% (active)
10,O=C(CSc1nnnn1-c1ccccc1)NCc1ccco1,-5.34% (inactive)
11,O=S(=O)(Nc1ccc2[nH]ncc2c1)c1ccccc1Cl,6.14% (inactive)
12,CC(=O)N1CCCc2cc(S(=O)(=O)N3CCCC(C(=O)NCc4ccc(Cl)cc4)C3)ccc21 (stereo not drawn),0.31% (inactive)
13,Cc1ccc(NC(=O)CSc2nc(CSc3ccc(C)cc3)cc(=O)[nH]2)cc1,-13.7% (inactive)
14,COc1ccc2c(CC(=O)OCC(=O)NC(N)=O)coc2c1,-8.77% (inactive)
15,O=C(Nc1ccccc1F)c1ccc2c(c1)OCO2,30.2% (active)
16,CCOC(=O)C1CCN(C(=O)CN2C(=O)c3cccnc3Oc3ccc(C)cc32)CC1,-8.59% (inactive)
17,O=C(Nc1ccc(C2CC2(Cl)Cl)cc1)c1cccc([N+](=O)[O-])c1 (stereo not drawn),-6.54% (inactive)
18,COc1cccc2[nH]c(C(=O)NCCc3ccccc3)cc12,-9.64% (inactive)
19,Cc1cc(C)nc(N/N=C/c2ccc([N+](=O)[O-])o2)n1,-3.49% (inactive)
20,O=C(CN1C(=O)/C(=C\c2ccc(C(F)(F)F)cc2)Sc2ccccc21)NCc1ccco1,5.13% (inactive)
21,COc1cc2ccccc2cc1C(=O)Nc1ccc(NC(=O)c2cccs2)cc1,-3.15% (inactive)
22,Cc1ccc(F)cc1NC(=O)c1ccc2c(c1)OCO2,-15.9% (inactive)
23,Cc1ccc(N2CCN(c3ccc([N+](=O)[O-])cn3)CC2)c(C)c1,15.6% (inactive)
24,CCOC(=O)C1=C(C)NC(=S)NC1c1cccs1 (stereo not drawn),-3.11% (inactive)

row,SMILES,inhibition
1,CCCCCc1ccc(-c2cn(Cc3ccc4ccccc4c3)nn2)cc1,2.3% (inactive)
2,O=C(COc1ccc(Cl)cc1)N1CCN(c2cccc(C(F)(F)F)c2)CC1,-8.3% (inactive)
3,CC(Oc1cccc(Cl)c1)C(=O)NC1CC(C)(C)NC(C)(C)C1 (stereo not drawn),-7.54% (inactive)
4,O=C(OCC1O[C@@H](OC(=O)c2cc(O)c(O)c(O)c2)[C@@H](OC(=O)c2cc(O)c(O)c(O)c2)[C@@H](OC(=O)c2cc(O)c(O)c(O)c2)[C@@H]1OC(=O)c1cc(O)c(O)c(O)c1)c1cc(O)c(O)c(O)c1 (stereo partly drawn),-5.26% (inactive)
5,CCOC(=O)N1CCN(C(=O)C(C)NC(=O)c2ccco2)CC1 (stereo not drawn),-2.9% (inactive)
6,O=C(NCc1ccccc1Cl)C1CCN(S(=O)(=O)c2cccc3nonc23)CC1,-5.03% (inactive)
7,O=[N+]([O-])c1ccccc1S(=O)(=O)Nc1cccc2cccnc12,-12.1% (inactive)
8,O=C(Nc1ccc(-c2ccc3nncn3n2)cc1)C1CCCCC1,-11.2% (inactive)
9,Cc1ccc(S(=O)(=O)CC(=O)Nc2c(C)n(C)n(-c3ccccc3)c2=O)cc1,1.37% (inactive)
10,CN1CCN(c2ccc(S(=O)(=O)N3CCCCC3)cc2NC(=O)Cc2ccccc2F)CC1,1.52% (inactive)
11,Cc1cccc(-c2nc3ccc(C(=O)NCCN4CCN(C)CC4)cc3nc2-c2cccc(C)c2)c1,31.6% (active)
12,COc1ccccc1-n1c(SCC(=O)Nc2cccc(C(=O)O)c2)nnc1-c1ccccc1O,-17.1% (inactive)
13,CNS(=O)(=O)c1cccc(C(=O)NC2CCCc3ccccc32)c1 (stereo not drawn),-8.59% (inactive)
14,Cc1nn(C)c(Oc2ccccc2)c1[N+](=O)[O-],-4.53% (inactive)
15,CN(CC(=O)Nc1ccccc1C(F)(F)F)C(=O)Cc1ccccc1F,-10.8% (inactive)
16,O=S(=O)(Nc1ccccn1)c1ccc(Oc2ccccc2)cc1,-3.88% (inactive)
17,O=C(Cc1ccc(Cl)cc1)NC(=S)Nc1ccccc1O,80.2% (active)
18,O=C(NCc1ccco1)c1nc2ncccn2n1,-0.52% (inactive)
19,O=C1c2ccccc2S(=O)(=O)N1CC(O)Cn1c2ccccc2c2ccccc21 (stereo not drawn),27.4% (inactive)
20,COc1ccc(C)cc1NC(=O)NCCCCc1ccccc1,28.4% (active)
21,CCCOc1ccccc1C1CC(=O)Nc2cc3c(cc21)OCO3 (stereo not drawn),23.7% (active)
22,O=C(CSc1nc2cccnc2n1Cc1ccccc1)N1CCc2ccccc21,-12% (inactive)
23,Cc1ccc(NS(=O)(=O)c2ccc(-c3ccc(=O)[nH]n3)o2)c(C)c1,-0.17% (inactive)
24,Cc1ccc(NC(=S)NCCc2ccc(Cl)cc2)c(C)c1,-19.2% (inactive)

row,SMILES,inhibition
1,CCOc1ccc(Cn2nnc(C(=O)NCc3ccccc3)c2N)cc1,35.9% (active)
2,CCOC(=O)N1CCC(N2Cc3cccc(C(=O)Nc4c(C)cccc4CC)c3C2=O)CC1,8.95% (inactive)
3,CCc1ccc(N(C(=O)c2csnn2)C(C(=O)NC2CCCCC2)c2cccnc2)cc1 (stereo not drawn),16.5% (inactive)
4,O=C(CCc1ccccc1)Nc1ccc(NC(=O)C2CC2)nc1,34% (active)
5,Cc1cccc(N2CCN(C(=O)COCc3cc(-c4ccc5c(c4)OCO5)on3)CC2)c1C,14% (inactive)
6,COc1ccc(Nc2ncc(F)c(N3CCOCC3)n2)cc1,-9.42% (inactive)
7,Cn1c(Nc2ccccc2)cc(=O)n(C)c1=O,19.8% (inactive)
8,COc1cccc(CNC(=O)C2CCCN(c3ncnc4c3nc3n4CCCCC3)C2)c1 (stereo not drawn),6.2% (inactive)
9,CCCC(C)c1nnc(NC(=O)C2CC(=O)N(c3ccc(OCC)cc3)C2)s1 (stereo not drawn),0.56% (inactive)
10,Cc1ccc(NC(=S)N(CCCN2CCC(C)CC2)Cc2ccco2)cc1,26.8% (active)
11,CCN(CC)CCn1cnc2c1c(=O)[nH]c(=O)n2Cc1ccccc1,-8.02% (inactive)
12,CCN(CCn1cccn1)Cc1nc(-c2ccc(C(=O)OC)cc2)no1,9.06% (inactive)
13,Cc1ccc(N(Cc2ccccc2O)C(=O)c2ccccc2F)cc1,-15.3% (inactive)
14,N=C1C(c2nc3ccccc3s2)=C(O)CN1NC(=O)c1ccc([N+](=O)[O-])cc1,2.09% (inactive)
15,O=C(O)CN1CCN(C(c2ccccc2)c2ccccc2)CC1,-8.01% (inactive)
16,O=C(Nc1ccc2ccccc2c1)Nc1ccc2snnc2c1,31.3% (active)
17,O=C(c1ccc(Cl)cc1)c1cnc(Nc2ccccc2)s1,7.11% (inactive)
18,CCOc1ccc(C(=O)NC(=S)Nc2ccc(N3CCOCC3)c(Cl)c2)cc1[N+](=O)[O-],21% (active)
19,COC(=O)CN1C(=O)[C@H]2[C@@H](/C=C/c3ccccc3)N3C(=O)CN(CC4CC4)C(=O)[C@@]3(Cc3ccccc3)[C@H]2C1=O,-2.59% (inactive)
20,O=C(NCc1ccco1)C(c1ccncc1)N(C(=O)Cn1nnc2ccccc21)c1ccccc1 (stereo not drawn),-15.7% (inactive)
21,COc1ccc(C2Nc3ccccc3C(=O)N2Cc2ccccc2)cc1Cn1nnc2ccccc21 (stereo not drawn),28.4% (active)
